Results published in PubChem BioAssay (NCATS).
Unmarked numbers belong to inactive results. Inconclusive results are not listed. Active and inactive are the calls of the source. Unless noted, calls come from the whole dose curve; as a rule, active = well fitted curve in either direction with a large enough effect (not every such curve was filed as active); inconclusive = small, poorly fitted or top-dose-only effect, or another doubt; inactive = flat fitted curve, though single readings scatter.

How the values were obtained:
[1] = biological target: Lysosomal acid glucosylceramidase (Homo sapiens) (UniProt P04062); assay: Glucocerebrosidase-p2 (AID 348; in the data active = potency below about 10 µM; note: potency is the fitted concentration of half-maximal effect); details: purified GBA, blue fluorogenic substrate, 40 min
In short: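 Compounds titrated from 0.6 nM upwards against 0.2 nM enzyme in pH 5.9 citric acid/KH2PO4, taurocholate, tween-20; blue fluorogenic substrate 80 uM, 40 min room temperature, stopped and read Ex 365/Em 440 for AC50.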

[2] = AP1 Signaling Pathway (AID 357); details: ME-180 AP-1-bla reporter, EGF-induced, beta-lactamase ratio, 5 h; at 7.69 µM (top of the series) unless noted;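 note: ME-180 reporter cells stimulated with EGF at its EC50 level; % is set by controls: 0 for no effect and ±100 for the full control effect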
In short: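 Read-out was the 460nm/530nm emission ratio (excitation 405nm) after CCF4 loading for 2.5 hours at room temperature. Cells carried an AP-1-driven beta-lactamase reporter, were stimulated with EC50 EGF plus compound for 5 hours, and AC50 values came from titrations.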

[3] = biological target: Cytochrome P450 1A2 (Homo sapiens) (UniProt P05177); assay: p450-cyp1a2 (AID 410; calls by dose curve; note: potency is the fitted concentration of half-maximal effect;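 for activity change, negative = inhibition: -100% = full effect of reference inhibitor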); details: recombinant CYP1A2, luciferin-ME demethylation, luminescence; series mostly up to 11.4 µM
In short: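 Human CYP1A2 (20nM) demethylated Luciferin-ME at its Km (100uM) in 100mM KPO4. After 10 min compound preincubation, NADPH regeneration ran the reaction 60 min at room temperature. Luciferin was read by luminescence, normalized to 57 uM furafylline.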

[4] = NFAT Signaling Pathway (AID 444); details: Jurkat NFAT-bla M1, carbachol, beta-lactamase ratio, 5 h; at 7.69 µM (top of the series) unless noted;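 note: carbachol stimulus at about its EC50 of 1 µM final; % is set by controls: 0 for no effect and ±100 for the full control effect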
In short: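 Jurkat cells carrying an NFAT-driven β-lactamase reporter and co-transfected muscarinic M1 receptor were treated with compound plus carbachol (1 uM final, an EC50 level) for 5 h at 37 °C. CCF4 loading followed for 1 h at RT; 460/530 nm ratio gave %activity.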

[5] = Stat Signaling Pathway (AID 446); details: ME-180 SIE beta-lactamase reporter, IL-6 stimulated, 5 h; at 7.69 µM (top of the series) unless noted;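 note: ME-180 cervical cancer cells given 40 pM IL-6 alongside compound; SIE-controlled beta-lactamase reporter measured as 460/530 nm FRET emission ratio; % is set by controls: 0 for no effect and ±100 for the full control effect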
In short: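 Reporter line: ME-180 cervical carcinoma, SIE-beta-lactamase. Treatment: compound with 40 pM IL-6, 5 hrs, 37 C, in low-serum OPTI-MEM with 10 mM HEPES pH 7.3. Detection: 460/530 nm fluorescence.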

[6] = biological target: Glucocorticoid receptor (Homo sapiens) (UniProt P04150); assay: GR-GFP Redistribution (AID 450;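 active = compounds whose dose series gives a full or clear partial fitted curve of increased nuclear translocation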; note: potency is the fitted concentration of half-maximal effect); details: U2OS GR-GFP nuclear translocation, laser cytometry, 2 h
[7] = biological target: Glucocorticoid receptor (Homo sapiens) (UniProt P04150); assay: GR-EFC Redistribution (AID 451; calls by dose curve; note: potency is the fitted concentration of half-maximal effect); details: CHO-K1 GR-EFC translocation, beta-gal luminescence, 2 h
In short: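 CHO-K1 cells stably expressing nuclear-localized β-gal enzyme acceptor and GR fused C-terminally to the enzyme donor fragment; ligand-driven nuclear translocation restores β-gal by complementation. Compounds titrated up to 46 uM final, 2 h at 37 °C; luminescence read.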

[8] = biological target: Mitogen-activated protein kinase 10 (Mus musculus) (UniProt Q61831); assay: JNK3 AlphaScreen Assay (AID 530); details: JNK3 lysate, c-Jun phosphorylation; series mostly up to 11.4 µM;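 note: kinase came from lysate of stimulated human HepG2 cells; signal reports phosphorylation of biotinylated GST-cJun 1-79 at Ser73 with 10 µM ATP; % is set by controls: 0 for no effect and ±100 for the full control effect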
In short: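 JNK3 came from HepG2 lysates pre-activated with IL-1beta and TNF-alpha and phosphorylated biotinylated GST-cJun (1-79) at 10 uM ATP, pH 7.6, room temperature. Compounds were titrated. AlphaScreen signal used anti-phospho-cJun (Ser73) antibody.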

[9] = biological target: 3',5'-cyclic-AMP phosphodiesterase 4B (Homo sapiens) (UniProt Q07343); assay: qHTS Assay for Inhibitors of PDE-IV (AID 607; active = well fitted activation curve with a large enough effect in the main read-out, with a control signal flat, not every such curve was filed as active; note: % of control where 0% means no effect); details: HEK293 ACTOne CNG channel cells, membrane potential fluorescence; series mostly up to 22.9 µM
In short: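 Cell-based read-out of cAMP via a modified cyclic nucleotide-gated channel and membrane potential dye (535/590 nm) in HEK293 cells expressing PDE4 endogenously. Compounds tested up to 22.9 uM final; 100 uM RO 20-1724 reference.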

[10] = biological target: Cytochrome P450 2C9 (Homo sapiens) (UniProt P11712); assay: qHTS Assay for Inhibitors and Substrates of Cytochrome P450 2C9 (AID 883; active = well fitted curve in the direction sought with a large enough effect; an effect the other way counts as inactive or inconclusive; note: nearly all actives have a fitted effect of over 60% in size; note: potency is the fitted concentration of half-maximal effect); details: recombinant CYP2C9, luciferin-H luminescence, 60 min; series mostly up to 11.4 µM
In short: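 Human CYP2C9 (10nM) hydroxylated Luciferin-H (100uM, at its KM) to luciferin in 25mM KPO4. Compound was preincubated 10 min at 37C, then NADPH regeneration started a 60 min reaction at 37C. Luminescence was read after detection reagent, normalized to 57uM sulphaphenazole.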

[11] = biological target: Cytochrome P450 3A4 (Homo sapiens) (UniProt P08684); assay: qHTS Assay for Inhibitors and Substrates of Cytochrome P450 3A4 (AID 884; active = well fitted curve in the direction sought with a large enough effect; an effect the other way counts as inactive or inconclusive; note: nearly all actives have a fitted effect of over 50% in size; note: potency is the fitted concentration of half-maximal effect); details: recombinant CYP3A4, Luciferin-PPXE luminescence; series mostly up to 57.1 µM
In short: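 20 nM human CYP3A4 with 25 uM Luciferin-PPXE (at KM) in 200 mM KPO4, preincubated 10 min with compound; NADPH regeneration started a 60 min RT reaction. Luciferin detected by luminescence, normalized to 57 uM ketoconazole as full inhibition.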

[12] = biological target: Cytochrome P450 3A4 (Homo sapiens) (UniProt P08684); assay: qHTS Assay for Activators of Cytochrome P450 3A4 (AID 885; active = well fitted curve in the direction sought with a large enough effect; an effect the other way counts as inactive or inconclusive; note: nearly all actives have a fitted effect of over 65% in size); details: recombinant CYP3A4, Luciferin-PPXE luminescence, 60 min; series mostly up to 11.4 µM
In short: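 Signal was normalized against complete inhibition by 57 uM ketoconazole. The reaction used 20nM CYP3A4 with 25uM Luciferin-PPXE, 10-min compound preincubation and a 60-min NADPH-supported step at RT.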

[13] = biological target: Cytochrome P450 2D6 (Homo sapiens) (UniProt P10635); assay: qHTS Assay for Inhibitors and Substrates of Cytochrome P450 2D6 (AID 891; active = well fitted curve in the direction sought with a large enough effect; an effect the other way counts as inactive or inconclusive; note: nearly all actives have a fitted effect of over 60% in size; note: potency is the fitted concentration of half-maximal effect); details: recombinant CYP2D6, luciferin-ME EGE luminescence; series mostly up to 11.4 µM
In short: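 Human CYP2D6 (5 nM) with 30 uM Luciferin-ME EGE (at Km) in 100 mM KPO4, compound preincubated 10 min, then NADPH regeneration system for 60 min at room temperature. Luciferin read by luminescence; normalized to 1.43 uM quinidine.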

[14] = biological target: Cytochrome P450 2C19 (Homo sapiens) (UniProt P33261); assay: qHTS Assay for Inhibitors and Substrates of Cytochrome P450 2C19 (AID 899; active = well fitted curve in the direction sought with a large enough effect; an effect the other way counts as inactive or inconclusive; note: nearly all actives have a fitted effect of over 60% in size; note: potency is the fitted concentration of half-maximal effect); details: recombinant CYP2C19, luciferin-H EGE luminescence; series mostly up to 11.4 µM
In short: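 Human CYP2C19 (5nM) with Luciferin-H EGE at 10uM (its KM) in 50mM KPO4 was preincubated with compound for 10 min at 37C. NADPH regeneration started a 60 min 37C reaction. Luciferin was read by luminescence, normalized to 57uM ketoconazole.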

Chain of Cytochrome P450 1A2 (Homo sapiens) (P05177 whole entry, looked up): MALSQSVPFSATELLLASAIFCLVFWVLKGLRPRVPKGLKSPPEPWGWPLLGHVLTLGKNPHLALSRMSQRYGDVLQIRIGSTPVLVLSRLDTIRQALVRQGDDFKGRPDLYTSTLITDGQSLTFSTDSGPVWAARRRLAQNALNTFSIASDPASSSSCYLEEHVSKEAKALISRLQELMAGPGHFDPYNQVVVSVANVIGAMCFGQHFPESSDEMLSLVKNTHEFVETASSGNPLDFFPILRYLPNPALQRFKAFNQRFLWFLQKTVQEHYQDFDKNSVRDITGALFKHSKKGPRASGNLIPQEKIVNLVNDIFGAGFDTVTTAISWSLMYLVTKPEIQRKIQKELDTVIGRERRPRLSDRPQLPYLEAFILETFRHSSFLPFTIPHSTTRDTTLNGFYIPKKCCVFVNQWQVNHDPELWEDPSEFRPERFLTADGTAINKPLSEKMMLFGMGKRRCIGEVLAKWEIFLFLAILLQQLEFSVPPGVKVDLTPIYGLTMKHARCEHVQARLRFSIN
Chain of 3',5'-cyclic-AMP phosphodiesterase 4B (Homo sapiens) (Q07343 whole entry, looked up): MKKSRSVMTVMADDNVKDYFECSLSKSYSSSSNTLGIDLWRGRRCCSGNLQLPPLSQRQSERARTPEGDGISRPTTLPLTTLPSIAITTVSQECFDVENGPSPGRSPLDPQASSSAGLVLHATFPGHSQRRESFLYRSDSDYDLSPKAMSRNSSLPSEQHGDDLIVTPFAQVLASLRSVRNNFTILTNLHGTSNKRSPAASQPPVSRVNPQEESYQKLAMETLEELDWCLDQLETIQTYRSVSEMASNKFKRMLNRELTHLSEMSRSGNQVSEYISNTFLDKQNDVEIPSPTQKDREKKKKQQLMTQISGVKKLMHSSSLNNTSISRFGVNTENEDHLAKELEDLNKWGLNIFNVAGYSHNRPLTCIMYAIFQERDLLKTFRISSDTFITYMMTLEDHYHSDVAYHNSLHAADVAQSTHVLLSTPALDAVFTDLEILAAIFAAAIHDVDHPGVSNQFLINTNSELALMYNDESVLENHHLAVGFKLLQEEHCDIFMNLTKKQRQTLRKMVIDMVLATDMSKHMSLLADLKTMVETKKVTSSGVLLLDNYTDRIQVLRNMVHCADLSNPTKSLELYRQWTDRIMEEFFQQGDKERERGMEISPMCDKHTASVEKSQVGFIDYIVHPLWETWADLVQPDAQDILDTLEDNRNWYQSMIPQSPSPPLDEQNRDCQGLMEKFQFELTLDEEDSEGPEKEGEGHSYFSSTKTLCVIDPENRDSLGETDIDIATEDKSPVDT
Chain of Cytochrome P450 2C19 (Homo sapiens) (P33261 whole entry, looked up): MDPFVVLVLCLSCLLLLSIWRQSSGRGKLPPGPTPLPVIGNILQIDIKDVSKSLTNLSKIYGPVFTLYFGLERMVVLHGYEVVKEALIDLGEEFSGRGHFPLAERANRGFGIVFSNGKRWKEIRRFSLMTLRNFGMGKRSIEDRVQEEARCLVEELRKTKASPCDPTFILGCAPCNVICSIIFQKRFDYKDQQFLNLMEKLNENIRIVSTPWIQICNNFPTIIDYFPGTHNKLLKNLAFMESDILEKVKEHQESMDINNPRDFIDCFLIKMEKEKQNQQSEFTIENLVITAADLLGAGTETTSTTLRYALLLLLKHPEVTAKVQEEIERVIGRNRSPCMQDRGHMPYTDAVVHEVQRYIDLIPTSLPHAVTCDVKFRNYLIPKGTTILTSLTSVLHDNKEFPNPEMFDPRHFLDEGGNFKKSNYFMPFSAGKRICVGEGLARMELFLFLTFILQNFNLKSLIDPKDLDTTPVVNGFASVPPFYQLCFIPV
Chain of Cytochrome P450 2D6 (Homo sapiens) (P10635 whole entry, looked up): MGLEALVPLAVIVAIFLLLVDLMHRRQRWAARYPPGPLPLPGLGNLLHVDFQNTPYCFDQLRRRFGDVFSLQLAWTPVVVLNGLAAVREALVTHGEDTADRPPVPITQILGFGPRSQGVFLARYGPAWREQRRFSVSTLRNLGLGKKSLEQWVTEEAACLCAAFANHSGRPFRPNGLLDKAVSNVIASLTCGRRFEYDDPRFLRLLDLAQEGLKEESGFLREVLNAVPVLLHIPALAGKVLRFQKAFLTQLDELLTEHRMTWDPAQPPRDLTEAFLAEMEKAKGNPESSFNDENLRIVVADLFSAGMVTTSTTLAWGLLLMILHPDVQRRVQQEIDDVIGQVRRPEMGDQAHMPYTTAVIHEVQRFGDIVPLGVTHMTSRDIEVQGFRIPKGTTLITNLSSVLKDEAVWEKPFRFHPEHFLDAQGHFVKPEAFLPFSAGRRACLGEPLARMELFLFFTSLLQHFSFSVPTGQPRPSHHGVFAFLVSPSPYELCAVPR
Chain of Lysosomal acid glucosylceramidase (Homo sapiens) (P04062 whole entry, looked up): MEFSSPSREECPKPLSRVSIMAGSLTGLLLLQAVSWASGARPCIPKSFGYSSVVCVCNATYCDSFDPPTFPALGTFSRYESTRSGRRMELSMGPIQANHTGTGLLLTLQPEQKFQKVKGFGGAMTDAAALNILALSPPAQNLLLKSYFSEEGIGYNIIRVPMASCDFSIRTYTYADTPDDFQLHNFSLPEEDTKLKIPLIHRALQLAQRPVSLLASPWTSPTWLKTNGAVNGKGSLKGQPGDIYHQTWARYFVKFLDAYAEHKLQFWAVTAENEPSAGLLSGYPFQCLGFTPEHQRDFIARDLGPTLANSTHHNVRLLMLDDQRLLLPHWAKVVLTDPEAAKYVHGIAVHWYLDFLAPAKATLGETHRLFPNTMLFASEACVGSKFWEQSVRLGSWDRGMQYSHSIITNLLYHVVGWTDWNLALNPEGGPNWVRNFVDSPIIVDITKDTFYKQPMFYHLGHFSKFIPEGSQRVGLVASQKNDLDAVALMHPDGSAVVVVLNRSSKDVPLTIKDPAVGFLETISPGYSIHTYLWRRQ
Chain of Cytochrome P450 2C9 (Homo sapiens) (P11712 whole entry, looked up): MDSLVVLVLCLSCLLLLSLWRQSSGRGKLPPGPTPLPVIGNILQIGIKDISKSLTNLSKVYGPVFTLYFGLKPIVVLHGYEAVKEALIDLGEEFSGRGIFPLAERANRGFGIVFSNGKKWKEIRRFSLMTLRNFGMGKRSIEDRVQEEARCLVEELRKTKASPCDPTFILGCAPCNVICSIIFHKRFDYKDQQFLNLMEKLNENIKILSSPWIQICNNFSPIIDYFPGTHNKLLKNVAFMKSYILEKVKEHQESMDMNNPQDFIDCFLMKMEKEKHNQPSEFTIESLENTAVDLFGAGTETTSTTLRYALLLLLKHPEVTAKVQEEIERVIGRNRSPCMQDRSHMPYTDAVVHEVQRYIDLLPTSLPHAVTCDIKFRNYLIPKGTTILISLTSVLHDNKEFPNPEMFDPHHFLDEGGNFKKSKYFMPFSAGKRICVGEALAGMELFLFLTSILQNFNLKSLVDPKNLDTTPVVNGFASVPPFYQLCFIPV
Chain of Glucocorticoid receptor (Homo sapiens) (P04150 whole entry, looked up, the tested form may be a part): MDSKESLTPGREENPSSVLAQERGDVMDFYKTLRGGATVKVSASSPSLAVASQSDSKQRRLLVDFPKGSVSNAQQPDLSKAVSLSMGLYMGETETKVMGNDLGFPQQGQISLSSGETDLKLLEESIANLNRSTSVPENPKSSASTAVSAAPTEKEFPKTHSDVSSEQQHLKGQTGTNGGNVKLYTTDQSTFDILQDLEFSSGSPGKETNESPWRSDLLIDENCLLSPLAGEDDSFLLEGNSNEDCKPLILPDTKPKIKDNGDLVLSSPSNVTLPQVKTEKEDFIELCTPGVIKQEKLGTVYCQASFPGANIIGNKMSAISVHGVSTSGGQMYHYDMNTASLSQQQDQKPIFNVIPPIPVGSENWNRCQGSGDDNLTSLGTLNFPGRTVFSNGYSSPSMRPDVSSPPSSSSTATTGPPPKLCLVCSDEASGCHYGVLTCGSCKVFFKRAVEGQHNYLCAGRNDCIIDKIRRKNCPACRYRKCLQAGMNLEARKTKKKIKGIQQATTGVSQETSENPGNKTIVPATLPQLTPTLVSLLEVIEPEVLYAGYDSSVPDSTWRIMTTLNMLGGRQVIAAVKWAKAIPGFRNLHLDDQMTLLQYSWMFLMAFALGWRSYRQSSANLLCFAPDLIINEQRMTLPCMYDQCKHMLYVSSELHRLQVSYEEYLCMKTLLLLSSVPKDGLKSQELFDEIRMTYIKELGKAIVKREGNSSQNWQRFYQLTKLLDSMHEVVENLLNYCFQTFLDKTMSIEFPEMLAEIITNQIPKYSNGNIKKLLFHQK
Chain of Cytochrome P450 3A4 (Homo sapiens) (P08684 whole entry, looked up): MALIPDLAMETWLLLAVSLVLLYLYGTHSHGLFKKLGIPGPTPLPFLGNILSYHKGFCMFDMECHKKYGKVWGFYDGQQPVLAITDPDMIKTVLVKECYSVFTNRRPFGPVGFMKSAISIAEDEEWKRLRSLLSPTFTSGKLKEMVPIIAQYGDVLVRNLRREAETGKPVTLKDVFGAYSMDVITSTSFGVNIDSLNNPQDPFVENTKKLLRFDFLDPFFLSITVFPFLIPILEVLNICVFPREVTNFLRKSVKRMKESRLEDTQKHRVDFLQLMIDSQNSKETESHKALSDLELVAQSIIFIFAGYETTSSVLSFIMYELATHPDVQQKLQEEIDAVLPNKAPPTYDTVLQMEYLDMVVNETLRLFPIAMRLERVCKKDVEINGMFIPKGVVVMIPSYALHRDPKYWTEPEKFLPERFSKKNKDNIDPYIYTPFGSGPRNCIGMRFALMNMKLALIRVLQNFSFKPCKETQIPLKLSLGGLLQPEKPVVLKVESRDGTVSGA

Row | SMILES | Potency [1] [µM] | activity change, negative = inhibition [2] [%] | Potency [3] | activity change, negative = inhibition [4] [%] | activity, negative = inhibition [5] [%] | Potency [6] [µM] | Potency [7] [µM] | Potency [8] | Potency [9] | Potency [10] | Potency [11] | Potency [12] | Potency [13] | activity change, negative = inhibition [11] | Potency [14] | activity change, negative = inhibition [3]
1 | S=C(S)NCCCn1ccnc1 | > 11.4 | 7.59 | 3.16 µM (active) | -2.39 | 6.25 | > 46 | > 9.22 | inactive | inactive | 2 µM (active) | 1.58 µM (active) | inactive | 0.794 µM (active) |  |  | 
2 | C[C@H]1[C@H](O)[C@@H](C)C=CC=CC=CC=CC=CC=CC=C[C@H](O[C@@H]2O[C@@H](C)[C@H](O)[C@@H](N)[C@@H]2O)C[C@@H]2O[C@](O)(C[C@@H](O)C[C@@H](O)[C@@H](O)CC[C@@H](O)C[C@@H](O)CC(=O)O[C@H]1C)C[C@H](O)[C@H]2C(=O)O | > 11.4 | -7.91 | inactive | -0.0379 | 6.85 | > 46 | > 9.22 | inactive | inactive | inactive |  |  | inactive | -24.7% [at 11.4 µM] |  | 
3 | O=[N+]([O-])c1ccc(Nc2nc3ccccc3s2)cc1 | > 11.4 | 18.2 | inactive | -2.36 | 0.26 | > 46 | > 9.22 | inactive | inactive | 1.26 µM (active) |  | inactive |  |  |  | 
4 | CN(C)CCNCCN | > 11.4 | 9.73 | inactive | 16.1 | 4.92 | > 46 | > 9.22 | inactive | inactive | inactive |  |  |  |  | inactive | 
5 | Cc1ccc(Nc2nnc(-c3ccc4c(c3)OCO4)o2)c(C)c1 | > 11.4 | -5.47 | 2.51 µM (active) | 1.57 | -2.78 | > 46 | > 9.22 | inactive | inactive |  | 3.16 µM (active) | inactive |  |  |  | 
6 | Cc1cc(SCC(=O)c2ccccc2)nc2ccccc12 | > 11.4 | -8.06 | 0.398 µM (active) | 13.7 | 9.67 | > 46 | > 9.22 | inactive | inactive | inactive |  |  | inactive | -103% [at 11.4 µM] | 0.398 µM (active) | 
7 | Nc1[nH]c(=S)[nH]c(=O)c1N=Nc1c(Br)cc(S(N)(=O)=O)cc1Br | > 11.4 | 1.56 | 3.16 µM (active) | -0.337 | 12 | > 46 | > 9.22 | inactive | inactive | inactive |  |  |  |  | inactive | 
8 | NNC(=O)Cc1cccnc1 | > 11.4 | -8.16 | 0.631 µM (active) | 7.3 | 3.84 | > 46 | > 9.22 | inactive | inactive | inactive | 3.16 µM (active) | inactive |  |  |  | 
9 | Cc1c(Cl)cccc1NC(=O)C[C@H]1Sc2ccccc2NC1=O | > 11.4 | -17.8 |  | 7.2 | 6.79 | > 46 | > 9.22 | inactive | inactive | inactive |  | inactive |  |  |  | -23.2% [at 2.29 µM]
10 | BrC(c1cccc2ccccc12)c1cccc2ccccc12 | > 11.4 | 0.329 | 1.26 µM (active) | -5.96 | -2.07 | > 46 | > 9.22 | inactive | inactive | 3.16 µM (active) |  |  |  |  | 1.26 µM (active) | 
11 | N#CNC(N)=Nc1ccc(Cl)cc1 | > 11.4 | 5.32 | 3.98 µM (active) | 2.31 | -1.86 | > 46 | > 9.22 | inactive | inactive | inactive |  |  | inactive | -49.7% [at 11.4 µM] | inactive | 
12 | O=c1[nH]c(SCc2c(Cl)c(Cl)c(Cl)c(Cl)c2Cl)nc(=S)[nH]1 | > 11.4 | 6.9 | 1 µM (active) | 13.5 | -6.17 | > 46 | > 9.22 | inactive | inactive | 1.26 µM (active) | 3.16 µM (active) | inactive |  |  |  | 
13 | NNC(=O)CCc1ccc2ccc3ccccc3c2c1 | > 11.4 | -3.44 | 0.0316 µM (active) | 13.8 | -11 | > 46 | > 9.22 | inactive | inactive | 1.58 µM (active) | 0.398 µM (active) | inactive | 1.58 µM (active) |  |  | 
